# In PubChem BioAssay:
# Target: Torsin-1A (Homo sapiens) (UniProt O14656)
# Test: torsin A mutant lysate binding on microarrays – cell lysate, small-molecule microarray, COS7 lysate, 635/667 nm fluorescence, primary screen (AID 1150);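 also: score pools 667 nm emission and signal to noise measuring lysate protein binding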
# Conditions: COS7 hTOR1A mutant lysate, 635 nm fluorescence, higher = more signal
# Sequence of Torsin-1A (Homo sapiens) (O14656 whole entry, looked up): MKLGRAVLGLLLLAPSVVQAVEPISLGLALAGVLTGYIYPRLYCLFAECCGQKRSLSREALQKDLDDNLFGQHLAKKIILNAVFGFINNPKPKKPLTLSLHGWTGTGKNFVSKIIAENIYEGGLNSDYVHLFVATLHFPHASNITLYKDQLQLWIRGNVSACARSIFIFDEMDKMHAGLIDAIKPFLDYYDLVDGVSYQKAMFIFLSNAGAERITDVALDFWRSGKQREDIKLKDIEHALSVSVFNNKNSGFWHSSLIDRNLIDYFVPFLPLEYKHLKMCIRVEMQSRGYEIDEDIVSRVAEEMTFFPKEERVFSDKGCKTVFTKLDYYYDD
row,SMILES,composite z-score
1,CN(C)CCCNC(=O)[C@@]1(C)c2ccccc2C(=O)N(Cc2ccc(OC(F)(F)F)cc2)[C@H]1c1ccc(CO)cc1,0.332
2,CCCC=C(CCC)[C@@H](NC(=O)OCC(C)C)c1ccc(C(=O)OC)cc1,0.104
3,COc1ccc(CCNC(=O)[C@@H]2c3ccccc3C(=O)N(Cc3ccccc3OC)[C@H]2c2ccc(CO)cc2)cc1,0.321
4,CCCC#C[Si](O[C@H](CC)c1cn(Cc2ccccc2)nn1)(C(C)C)C(C)C,0.563
5,[N-]=[N+]=NCc1ccccc1[C@@H]1OC(c2ccc(OCCCO)cc2)=N[C@]1(Cc1ccccc1N=[N+]=[N-])C(=O)O,0.585
6,CN(C)CCCNC(=O)[C@@H]1c2ccccc2C(=O)N(Cc2ccccc2C(F)(F)F)[C@H]1c1ccc(CO)cc1,-0.0393
7,C=CCNC(=O)[C@H]1[C@@H]2C(=O)O[C@@H](c3ccccc3)[C@@H](c3ccccc3)N2[C@@H](c2ccc(OCCO)cc2)[C@]12C(=O)Nc1ccccc12,0.841
8,O=C1O[C@@H](c2ccccc2)[C@@H](c2ccccc2)N2[C@@H](c3ccccc3OCCO)[C@]3(C(=O)Nc4ccc(C#CCCO)cc43)[C@@H](C(=O)NC[C@H](O)c3ccccc3)[C@H]12,1.86
9,C[C@]1(C(=O)O)c2ccccc2C(=O)N(Cc2cc(F)cc(C(F)(F)F)c2)[C@H]1c1ccc(CO)cc1,0.154

# Tested on: Sonic hedgehog protein (Shh)
# Test: Sonic hedgehog microarray binding compounds – biochemical, small-molecule microarray, 635/667 nm fluorescence, primary screen (AID 1151);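 also: Shh protein binding to compounds spotted on small-molecule microarray slides; score combines spot fluorescence intensity with signal-to-noise across triplicate slides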
# Conditions: 635 nm fluorescence, higher = more signal
row,SMILES,composite z-score
1,[N-]=[N+]=Nc1ccccc1C[C@@]1(C(=O)NCC(O)CO)N=C(c2ccc(OCCCO)cc2)O[C@@H]1c1ccccc1 (some centres undefined),-0.538
2,C=C(CCCC)/C(=C/C[C@H](OC(=O)c1ccncc1)c1cccc(OCCO)c1)c1cnc2ccccc2c1,1.78
3,COCCOC(=O)N1C(=O)[C@@]2(c3cc(C#Cc4ccc(OC)cc4)ccc31)[C@H](c1ccc(OCCO)cc1)N1[C@H](c3ccccc3)[C@H](c3ccccc3)OC(=O)[C@H]1[C@@H]2C(=O)NC[C@H](O)c1ccccc1,1.5
4,CCOC(=O)C1=CC[C@@H](c2ccc(OC)cc2)N(S(=O)(=O)c2ccc(C)cc2)[C@H]1c1ccc(C)cc1,-0.625
5,COCCOC(=O)N1C(=O)[C@@]2(c3cc(C#CCCO)ccc31)[C@H](c1ccc(OCCO)cc1)N1[C@H](c3ccccc3)[C@H](c3ccccc3)OC(=O)[C@H]1[C@@H]2C(=O)N1CCCCCCC1,1.97
6,COC(=O)[C@@]1(Cc2ccc(F)cc2)[C@H]2c3cc(C(=O)N4CCCC4)n(Cc4cc(F)cc5c4OCOC5)c3C[C@H]2CN1C(=O)c1ccccc1,0.229
7,C=C(CCCC)/C(=C/C[C@H](OC(=O)c1ccncc1)c1ccc(OCCO)cc1)c1cnc2ccccc2c1,1.4
8,C=CCOC(=O)[C@@H]1[C@H]2C(=O)O[C@H](c3ccccc3)[C@H](c3ccccc3)N2[C@H](c2ccc(OCCOC(=O)[C@H]3C[C@H]4C(=O)N5CCC[C@H]5C(=O)N4[C@H]3c3cccc(OCCO)c3)cc2)[C@@]12C(=O)Nc1ccc(I)cc12,1.97
9,COc1ccc([Si](C)(C)[C@H]2[C@H](CC(=O)N3Cc4ccccc4C[C@H]3CO)O[C@@]3(C(=O)N(C)c4c(Br)cc(C)cc43)[C@@H]2C)cc1,2.11
10,CCCC[C@H]1OB(O)C[C@H]2C1=C(COc1ccccc1)C[C@H]1C(=O)C=CC(=O)[C@H]12,1.38
11,COCCOC(=O)N1C(=O)[C@@]2(c3cc(C#CCC(C(=O)OC)C(=O)OC)ccc31)[C@H](C(=O)Nc1nc3ccccc3s1)[C@H]1C(=O)O[C@H](c3ccccc3)[C@H](c3ccccc3)N1[C@@H]2c1ccc(O)cc1,1.84
12,COC(=O)[C@@]1(Cc2ccc(OC)cc2)[C@H]2c3cc(C(=O)N4CCCC4)n(Cc4ccc(Cl)c(C(F)(F)F)c4)c3C[C@H]2CN1C(=O)c1ccccc1,-0.152
13,Cc1ccc(F)cc1S(=O)(=O)N[C@H]1CCN(Cc2ccc(OC(C)C)cc2)C1,1.75
14,COCCOC(=O)N1C(=O)[C@@]2(c3cc(C#CCNC(N)=O)ccc31)[C@H](C(=O)Nc1nc3ccccc3s1)[C@H]1C(=O)O[C@H](c3ccccc3)[C@H](c3ccccc3)N1[C@@H]2c1ccccc1OCCO,1.82
15,CCCCC(O)C1C=CC2C(=O)N(c3ccccc3)C(=O)C2N1Nc1ccc([N+](=O)[O-])cc1 (centres undefined),-0.61
16,CCCN1C(=O)[C@@]2(c3ccc([N+](=O)[O-])cc3)CC(=O)N(CC34CC5CC(CC(C5)C3)C4)[C@@H]2c2ccc(CO)cc21,0.102
17,O=C1C=C(c2ccccc2)C(=O)C2=C1CC([C@H]1Oc3ccccc3S(=O)(=O)N3CCC[C@@H]13)=CC2,-0.0231
18,O=C1[C@H]2C=C(I)[C@H](C[C@@H]2OCCCCCCO)[C@@]12CO2,1.07

row,SMILES,composite z-score
1,N#Cc1ccc(-c2cccc(=O)o2)cc1,0.458
2,N#Cc1ccc(NN2C(C(O)C3CC=CCC3)C=CC3C(=O)N(c4ccccc4)C(=O)C32)cc1 (centres undefined),2.08
3,COC(=O)C(CC#Cc1ccc2c(c1)[C@]1(C(=O)N2)[C@H](c2ccc(OCCO)cc2)N2[C@H](c3ccccc3)[C@H](c3ccccc3)OC(=O)[C@H]2[C@@H]1C(=O)N1CCCCCCC1)C(=O)OC,0.582
4,COCCOC(=O)N1C(=O)[C@@]2(c3ccccc31)[C@H](c1ccc(O)cc1)N1[C@H](c3ccccc3)[C@H](c3ccccc3)OC(=O)[C@H]1[C@@H]2C(=O)N1CCCCCCC1,1.96
5,COc1ccc(C(O)C2C=CC3C(=O)N(c4ccccc4)C(=O)C3N2Nc2ccc([N+](=O)[O-])cc2)c2ccccc12 (centres undefined),0.0892
6,O=C1c2ccccc2[C@@]2(Cc3ccccc3N(Cc3ccccc3)C2=O)[C@H](c2ccc(CO)cc2)N1Cc1ccccc1Cl,-0.971
7,O=C1[C@@H]2[C@@H](CC(COc3ccccc3)=C([C@H](O)CCc3ccccc3)[C@@H]2CO)C(=O)N1Cc1ccccc1,0.801
8,COCCOC(=O)N1C(=O)[C@@]2(c3cc(C#CCC(C(=O)OC)C(=O)OC)ccc31)[C@H](C(N)=O)[C@H]1C(=O)O[C@H](c3ccccc3)[C@H](c3ccccc3)N1[C@@H]2c1ccc(O)cc1,1.75
9,CN(C)CCCNC(=O)[C@@]1(C)c2ccccc2C(=O)N(Cc2ccc(OC(F)(F)F)cc2)[C@H]1c1ccc(CO)cc1,0.447
10,CCCC=C(CCC)[C@@H](NC(=O)OCC(C)C)c1ccc(C(=O)OC)cc1,0.23
11,COc1ccc(CCNC(=O)[C@@H]2c3ccccc3C(=O)N(Cc3ccccc3OC)[C@H]2c2ccc(CO)cc2)cc1,0.126
12,CCCC#C[Si](O[C@H](CC)c1cn(Cc2ccccc2)nn1)(C(C)C)C(C)C,1.27
13,[N-]=[N+]=NCc1ccccc1[C@@H]1OC(c2ccc(OCCCO)cc2)=N[C@]1(Cc1ccccc1N=[N+]=[N-])C(=O)O,-0.379
14,CN(C)CCCNC(=O)[C@@H]1c2ccccc2C(=O)N(Cc2ccccc2C(F)(F)F)[C@H]1c1ccc(CO)cc1,0.547
15,C=CCNC(=O)[C@H]1[C@@H]2C(=O)O[C@@H](c3ccccc3)[C@@H](c3ccccc3)N2[C@@H](c2ccc(OCCO)cc2)[C@]12C(=O)Nc1ccccc12,-0.0035
16,O=C1O[C@@H](c2ccccc2)[C@@H](c2ccccc2)N2[C@@H](c3ccccc3OCCO)[C@]3(C(=O)Nc4ccc(C#CCCO)cc43)[C@@H](C(=O)NC[C@H](O)c3ccccc3)[C@H]12,1.94
17,C[C@]1(C(=O)O)c2ccccc2C(=O)N(Cc2cc(F)cc(C(F)(F)F)c2)[C@H]1c1ccc(CO)cc1,0.505
